# From article PMC7862700, “An all-to-all approach to the identification of sequence-specific readers for epigenetic DNA modifications on cytosine”
# How the values were obtained:
# Test in all cases: DAPPL (digital affinity profiling via proximity ligation, sequencing); 10 mM Tris-HCl pH 7.5, 50 mM NaCl, 1 mM DTT, 4% glycerol, room temperature, 30 min; GST-TFs on glutathione beads, 16-mer random dsDNA library, 0.1% formaldehyde crosslink after washing; high values mean tight binding
# Settings in all cases: protein: recombinant; tags: N-terminal GST; dsDNA, one strand shown
# FLI1 = target: T1, FLI1 (Homo sapiens, UniProt Q01543 1-452)
# T1 sequence: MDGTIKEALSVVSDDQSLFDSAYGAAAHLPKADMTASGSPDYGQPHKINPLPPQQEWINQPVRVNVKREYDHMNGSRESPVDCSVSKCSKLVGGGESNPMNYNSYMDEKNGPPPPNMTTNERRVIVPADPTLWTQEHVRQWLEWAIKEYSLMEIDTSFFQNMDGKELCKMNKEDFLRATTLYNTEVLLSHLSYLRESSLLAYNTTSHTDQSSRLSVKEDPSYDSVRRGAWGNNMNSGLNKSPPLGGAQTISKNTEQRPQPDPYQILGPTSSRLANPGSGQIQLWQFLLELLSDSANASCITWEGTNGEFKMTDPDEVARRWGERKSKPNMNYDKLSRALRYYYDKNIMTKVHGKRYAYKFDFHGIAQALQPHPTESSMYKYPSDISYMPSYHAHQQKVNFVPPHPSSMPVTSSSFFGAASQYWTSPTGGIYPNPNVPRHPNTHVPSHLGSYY
# Outline: (§1)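 Human transcription factors carrying a GST fusion were produced in yeast, bound to glutathione beads, tagged with DNA barcodes and pooled together with a tag-only sample. Each pool was held with 200 nmole of a random double-stranded 16-mer DNA library in Tris/NaCl/DTT/glycerol buffer for 30 min at room temperature, then washed, crosslinked in 0.1% formaldehyde, proximity-ligated with BsaI/T4 ligase (1 h, 37 °C), PCR-amplified and sequenced on an Illumina NextSeq500. Binding signal is the read frequency of each hexamer for a given factor divided by its frequency in the tag-only sample.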
# ELK1 = target: T2, ELK1 (Homo sapiens, UniProt P19419 1-428)
# T2 sequence: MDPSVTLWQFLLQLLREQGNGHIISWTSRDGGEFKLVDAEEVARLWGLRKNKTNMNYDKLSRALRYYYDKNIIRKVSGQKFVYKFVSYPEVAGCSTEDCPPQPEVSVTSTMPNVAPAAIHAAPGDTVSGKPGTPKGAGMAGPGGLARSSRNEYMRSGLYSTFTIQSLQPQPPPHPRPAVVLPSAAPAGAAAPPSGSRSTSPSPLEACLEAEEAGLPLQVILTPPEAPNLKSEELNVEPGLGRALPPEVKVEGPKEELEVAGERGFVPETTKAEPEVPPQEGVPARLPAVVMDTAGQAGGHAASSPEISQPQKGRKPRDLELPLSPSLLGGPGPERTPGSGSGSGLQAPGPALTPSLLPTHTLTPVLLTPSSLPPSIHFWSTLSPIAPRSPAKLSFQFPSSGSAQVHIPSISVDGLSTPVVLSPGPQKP
# Outline: as §1
# GABPA = target: T3, GABPA (Homo sapiens, UniProt Q06546 1-454)
# T3 sequence: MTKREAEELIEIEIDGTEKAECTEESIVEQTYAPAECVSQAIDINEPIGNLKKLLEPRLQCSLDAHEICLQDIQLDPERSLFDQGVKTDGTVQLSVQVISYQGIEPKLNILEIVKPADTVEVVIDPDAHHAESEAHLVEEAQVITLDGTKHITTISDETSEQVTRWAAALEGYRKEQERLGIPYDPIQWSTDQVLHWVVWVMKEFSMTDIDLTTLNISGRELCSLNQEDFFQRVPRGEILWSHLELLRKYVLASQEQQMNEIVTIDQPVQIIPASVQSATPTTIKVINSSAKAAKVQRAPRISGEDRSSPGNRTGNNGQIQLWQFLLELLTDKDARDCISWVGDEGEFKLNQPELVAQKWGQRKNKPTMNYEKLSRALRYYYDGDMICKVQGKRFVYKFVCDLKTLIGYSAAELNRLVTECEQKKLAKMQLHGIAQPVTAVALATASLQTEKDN
# Outline: as §1
# ERG = target: T4, ERG (Homo sapiens, UniProt P11308 1-479)
# T4 sequence: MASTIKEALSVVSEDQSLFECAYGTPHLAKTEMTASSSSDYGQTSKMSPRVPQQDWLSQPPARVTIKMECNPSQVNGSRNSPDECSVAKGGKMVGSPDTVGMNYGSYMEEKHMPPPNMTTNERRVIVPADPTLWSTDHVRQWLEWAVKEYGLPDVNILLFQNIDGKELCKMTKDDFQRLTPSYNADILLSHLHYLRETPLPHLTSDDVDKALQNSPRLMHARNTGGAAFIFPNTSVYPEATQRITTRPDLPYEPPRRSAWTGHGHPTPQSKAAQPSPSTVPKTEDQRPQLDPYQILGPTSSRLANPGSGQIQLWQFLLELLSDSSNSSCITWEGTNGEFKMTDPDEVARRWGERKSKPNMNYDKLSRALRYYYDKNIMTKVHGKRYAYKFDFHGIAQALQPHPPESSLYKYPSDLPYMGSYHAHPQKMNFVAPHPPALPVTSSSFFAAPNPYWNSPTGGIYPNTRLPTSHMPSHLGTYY
# Outline: as §1
# ELF1 = ELF1 (Homo sapiens, UniProt P32519 1-619)
# Chain of ELF1 (P32519 whole entry): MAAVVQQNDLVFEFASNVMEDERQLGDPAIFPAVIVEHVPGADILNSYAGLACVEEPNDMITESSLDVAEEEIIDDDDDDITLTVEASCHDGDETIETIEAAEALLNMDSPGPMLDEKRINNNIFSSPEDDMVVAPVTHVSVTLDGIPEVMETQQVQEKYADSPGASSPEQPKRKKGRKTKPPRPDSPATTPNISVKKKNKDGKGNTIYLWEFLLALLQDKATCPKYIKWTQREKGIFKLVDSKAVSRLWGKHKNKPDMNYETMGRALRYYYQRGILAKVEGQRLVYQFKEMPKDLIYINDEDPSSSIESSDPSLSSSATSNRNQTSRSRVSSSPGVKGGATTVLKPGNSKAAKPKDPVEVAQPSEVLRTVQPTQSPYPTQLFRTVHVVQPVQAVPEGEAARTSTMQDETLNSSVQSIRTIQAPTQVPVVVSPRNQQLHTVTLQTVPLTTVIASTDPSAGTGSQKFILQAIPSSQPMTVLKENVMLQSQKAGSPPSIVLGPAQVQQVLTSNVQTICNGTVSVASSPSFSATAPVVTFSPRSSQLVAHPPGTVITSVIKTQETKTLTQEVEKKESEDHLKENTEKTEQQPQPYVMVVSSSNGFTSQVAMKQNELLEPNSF
# Outline: as §1
# EHF = target: T5, EHF (Homo sapiens, UniProt Q9NZC4 1-300)
# T5 sequence: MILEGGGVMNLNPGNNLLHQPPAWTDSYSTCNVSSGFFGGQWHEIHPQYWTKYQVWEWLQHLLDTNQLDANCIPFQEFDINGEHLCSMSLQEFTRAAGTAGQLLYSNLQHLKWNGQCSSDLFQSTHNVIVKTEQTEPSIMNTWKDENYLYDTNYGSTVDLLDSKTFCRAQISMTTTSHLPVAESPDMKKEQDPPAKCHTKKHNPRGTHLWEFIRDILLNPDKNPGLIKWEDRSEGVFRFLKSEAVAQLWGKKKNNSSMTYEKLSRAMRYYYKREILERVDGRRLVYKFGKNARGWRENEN
# Outline: as §1
# SPI1 = SPI1 (Homo sapiens, UniProt P17947 1-270)
# Outline: as §1
# SPIB = SPIB (Homo sapiens, UniProt Q01892 1-262)
# Chain of SPIB (Q01892 whole entry): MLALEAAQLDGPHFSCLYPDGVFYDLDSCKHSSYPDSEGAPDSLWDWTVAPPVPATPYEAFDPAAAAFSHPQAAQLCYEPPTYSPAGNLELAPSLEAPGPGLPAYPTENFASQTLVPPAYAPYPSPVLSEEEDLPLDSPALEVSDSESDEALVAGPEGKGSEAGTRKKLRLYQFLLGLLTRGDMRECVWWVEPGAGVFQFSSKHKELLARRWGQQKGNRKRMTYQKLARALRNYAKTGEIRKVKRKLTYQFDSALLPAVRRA
# Outline: as §1
# ELK3 = target: T6, ELK3 (Homo sapiens, UniProt P41970 1-407)
# T6 sequence: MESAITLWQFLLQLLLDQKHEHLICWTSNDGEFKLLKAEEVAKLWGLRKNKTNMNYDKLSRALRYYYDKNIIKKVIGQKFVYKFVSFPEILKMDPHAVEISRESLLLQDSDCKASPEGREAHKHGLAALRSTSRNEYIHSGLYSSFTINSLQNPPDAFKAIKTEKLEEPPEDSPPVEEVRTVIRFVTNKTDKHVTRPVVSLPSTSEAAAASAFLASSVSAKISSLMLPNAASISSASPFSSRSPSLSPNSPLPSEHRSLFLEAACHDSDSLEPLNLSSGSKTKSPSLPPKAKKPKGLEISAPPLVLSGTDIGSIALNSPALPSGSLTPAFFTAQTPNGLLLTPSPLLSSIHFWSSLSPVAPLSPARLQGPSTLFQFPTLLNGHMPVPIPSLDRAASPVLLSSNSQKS
# Outline: as §1
sequence,measurement,setting,value
ATCCCA,binding signal,FLI1,"1.07 fold enrichment (6-mer frequency, TF over GST control)"
same,binding signal,ELK1,"1.14 fold enrichment (6-mer frequency, TF over GST control)"
same,binding signal,GABPA,"1.15 fold enrichment (6-mer frequency, TF over GST control)"
same,binding signal,ERG,"1.2 fold enrichment (6-mer frequency, TF over GST control)"
same,binding signal,ELF1,"1.22 fold enrichment (6-mer frequency, TF over GST control)"
same,binding signal,EHF,"1.15 fold enrichment (6-mer frequency, TF over GST control)"
same,binding signal,SPI1,"1.03 fold enrichment (6-mer frequency, TF over GST control)"
same,binding signal,SPIB,"1.05 fold enrichment (6-mer frequency, TF over GST control)"
same,binding signal,ELK3,"1.2 fold enrichment (6-mer frequency, TF over GST control)"
